Source: PubChem (National Center for Advancing Translational Sciences (NCATS))
aGlu spleen mod – lysosomal alpha-glucosidase (human) modulation; human spleen homogenate, 4-MU-alpha-glucoside fluorescence; 240,000 tested, 0.006% active; Potency, µM (titrated, usually from 79.9 µM), hits mostly inhibitors; P10253
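AC50 values come from Hill-equation fits of concentration-response data, normalized to no-enzyme and full-activity controls. Enzyme source: 1 ug human spleen homogenate; 1 mM fluorogenic 4-MU glucoside, pH 5.0 citrate buffer, 37 C, 40 min.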
Lamin A splicing – changes lamin A minigene splicing in HeLa cells | AID 1487 | HeLa LMNA splicing GFP/RFP minigene ratio, 48 h | 200,000 tested, 0.01% active | Potency, µM (series often up to 46.1 µM), actives largely listed as inhibitors; active means well fitted inhibition curve with a large enough effect in the signal ratio, with a control signal flat, not every such curve was filed as active; inconclusive means small, poorly fitted or top-dose-only effect, or effect the other way, or a change in a side signal; the % refers to the signal ratio
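Read-out is the ratio of GFP to DsRed2 object intensity, acquired by 488 nm laser-scanning cytometry on HeLa lamin A-EGFP minigene reporter cells. Compound incubation 48 hrs at 37 °C in Opti-MEM with 2% FBS; DMSO 0.5% final.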
N370S GC – inhibitors or activators of N370S glucocerebrosidase for Gaucher disease | P04062 | N370S GC spleen homogenate, 4MU-glucoside fluorescence | Potency, µM (top dose mostly 59.4 µM), usual class: inhibitors | 330,000 tested, 0.092% active | AID 2101
GAA inh – blocks human lysosomal alpha-glucosidase; P10253; purified human GAA, 4-MU-alpha-glucoside fluorescence; Potency, µM (doses to about 76.9 µM), most hits filed as inhibitors; 200,000 tested, 0.005% active; AID 1466
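qHTS format, compound range up to 77 uM. Human lysosomal enzyme at 4 nM, 400 uM 4-MU glucoside substrate, pH 5.0, 20 min room temperature; fluorescence after alkaline stop gives activity normalized to controls.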
GAA glycogen – alters human alpha-glucosidase cleavage of glycogen | AID 2100 | recombinant GAA, glycogen substrate, Amplex Red glucose oxidase fluorescence | Potency, µM (series often up to 76.4 µM), usual class: inhibitors | 300,000 tested, 0.38% active;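 further: the screen sought inhibitors and activators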
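Recombinant human alpha-glucosidase (4 nM final) hydrolysed bovine liver glycogen (30 ug) for 40 min at 37 C in pH 5.0 citrate/phosphate with 0.01% Tween-20. Released glucose detected by glucose oxidase/Amplex Red, Ex 573/Em 610 nm. Compounds up to 77 uM; AC50 from Hill fits.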
Numbers stand for hits; i = inactive; ? = inconclusive; nt = no result given; ! = not active in a repeat; [ ] = dose if it differs, or a comment. A selection: hits, their analogues and other compounds. The true share with any hit is near 0.42%. Unless noted, the call rests on the fitted dose curve; in most records, active means well fitted curve in the direction sought with a large enough effect; inconclusive means small, poorly fitted or top-dose-only effect, or another doubt; inactive means no such curve, though single readings can be large; an effect the other way counts as inactive or inconclusive.

SMILES	aGlu spleen mod	Lamin A splicing	N370S GC	GAA inh	GAA glycogen
O=C(c1ccccc1)c1ccc(OCCCN2CCCC2)cc1	i	i	i	i	i
COc1ccc(Nc2c(-c3ccc(C)o3)nc3cc(C)ccn23)cc1	nt	nt	nt	nt	5.62µM
COc1ccc(NC(=O)c2c(NCc3cccs3)sc3c2CCCCC3)c(OC)c1	nt	i	nt	nt	nt
Cn1c(=O)c2c(nc(N/N=C/c3cccs3)n2C)n(C)c1=O	i	nt	i	i	?
CCOC(=O)c1c(N)sc2c1CCCC2	i	i	i	i	35.5µM
C=C1C(=O)OC(CCCCCCCC)C1C(=O)O (centres undefined)	i	nt	i	nt	nt
CC(C)NC(=O)C1=NN(c2ccccc2)C(=O)CC1	nt	nt	i	nt	i
CN1CCN(C2Cc3ccccc3Sc3ccc(Cl)cc32)CC1 (centres undefined)	i	?	?	nt	nt
COc1ccc(C(=O)NNC(=S)NC(=O)c2cccnc2)cc1	i	i	i	i	40µM
CCCNC(=O)[C@H]1O[C@@H]1C(=O)N[C@H](C(=O)N1CCC[C@H]1C(=O)OC)[C@@H](C)CC	i	nt	i	nt	nt
C/C1=C\[C@@H](O)C(C(C)C)C(OC(=O)c2ccc(O)cc2)C/C(C)=C/CC1 (some centres undefined)	i	nt	i	nt	nt
COc1cccc(/C=N/c2oc(-c3ccccc3)cc2C#N)c1O	i	?	i	i	28µM
Cc1cc(C)c2nc(N(CCCN(C)C)C(=O)c3ccc(S(=O)(=O)N4CCCCCC4)cc3)sc2c1	nt	nt	15.8µM	nt	nt
Cc1cc(C)c2ccc3c(C)c(C)nc3c2[nH]1	nt	nt	7.08µM	?	i
NS(=O)(=O)c1ccc(NNC(=O)c2ccccc2C(=O)O)cc1	i	nt	i	nt	?
CCCCNS(=O)(=O)c1ccc(C)c(-c2nnc3c4ccccc4c(C)nn23)c1	nt	nt	nt	nt	i
OC[C@@H](O)C(O[C@@H]1O[C@@H](CO)[C@H](O)[C@H](O)[C@H]1O)[C@H](O)[C@@H](O)CO (some centres undefined)	nt	i	nt	nt	nt
Cc1ccc(Nc2c(-c3ccc(N4CCOCC4)cc3)nc3c(C)cccn23)cc1	nt	nt	nt	nt	16µM
CS(=O)(=O)NNC(=O)c1cc2cc3ccccc3nc2s1	i	nt	i	i	16µM
COc1cc(SC)ccc1C(=O)N1CCN(c2ccc(O)cc2)CC1	i	?	i	i	4µM
CN(C)C1CCc2[nH]c3ccc(NC(=O)c4ccc(F)cc4)cc3c2C1 (centres undefined)	i	nt	i	nt	nt
Cc1[nH]c2ccccc2c1N=Nc1c(C)n(C)n(-c2ccccc2)c1=O	i	?	i	i	?
Nc1[nH]ncc1C(=O)Nc1cccc(C(F)(F)F)c1	i	i	i	?	11µM
COc1ccc(CC(=O)NNC(=S)NC(=O)c2cccnc2)cc1	i	nt	i	nt	i
COc1ccc(Cl)cc1NC(=S)N(CCCN1CCOCC1)Cc1cn(C)c2ccccc12	i	i	6.3µM	i	i
SMILES	aGlu spleen mod	Lamin A splicing	N370S GC	GAA inh	GAA glycogen
C=C(C)c1cccc(C(C)(C)NC(=O)Nc2cccnc2)c1	nt	nt	22µM	nt	i
Cc1c(N=Nc2ccc(O)cc2)c(=O)n(-c2ccccc2)n1C	i	nt	i	i	i
Cc1cccnc1Nc1nc(-c2ccc(O)c(O)c2)cs1	i	i	i	?	7.1µM
CCOC(c1cc(OC)cc([N+](=O)[O-])c1OC)C(C)C(OC)[C@@H](C)/C=C/CC(=O)OC (some centres undefined)	i[17.4 µM]	nt	i[12.8 µM]	nt	nt
O=C(NNc1c2ccccc2nc2ccccc12)c1cccc(O)c1	i	?	i	i	?
Cc1cc(C(F)(F)F)nn1CC(=O)NNC(=S)Nc1ccc(F)cc1	i	i	nt	i	40µM
COc1ccc(-n2c(=O)c3c4c(sc3n(Cc3ccc(F)cc3)c2=O)CN(C(C)=O)CC4)c(OC)c1	nt	nt	nt	nt	56µM
O=C1c2ccccc2C(=O)N1CCc1c[nH]c2ccc(O)cc12	i	i	i	?	3.1µM
COC(=O)C1=C(C(=O)OC)[C@@H]2N(Cc3ccccc3)c3ccccc3[C@@]23C[C@@H](C(=O)OC)N(S(=O)(=O)c2ccc(Br)cc2)C3=N1	i[17.4 µM]	?	i[12.8 µM]	nt	nt
OC(COC(c1ccccc1)c1ccccc1)CN1CCc2ccccc2C1 (centres undefined)	i	?	i	i	i
Oc1ccc(-c2nc3ncccn3c2Nc2ccc3c(c2)OCCO3)cc1	i	i	nt	i	25µM
CCOc1ccc(N(CC(=O)NC2CCCC2)S(=O)(=O)c2c(C)[nH]c(=O)[nH]c2=O)cc1	i	i	7.9µM	i	i
CC1(C)CC(=O)c2sc(NC(=O)CCS(=O)(=O)c3ccccc3)nc2C1	i	4.5µM	i	i	i
O=C(NNc1c2ccccc2nc2ccccc12)c1ccc(O)cc1	i	?	i	i	11.2µM
O=C(CCCC[C@@H]1SC[C@H]2NC(=O)N[C@H]12)Nc1ccc(C(=O)O)cc1	i	nt	i	nt	nt
CCOC(=O)C1=C(C)N=C2c3ccccc3C(=O)C2C1c1ccc(Cl)cc1 (centres undefined)	i	i	i[12.8 µM]	i	i
CC(N)(C(=O)O)c1ccc(S(=O)(=O)O)cc1 (centres undefined)	i	nt	i	nt	nt
CC1(C(=O)O)Sc2[nH]c(=O)sc2C2c3ccccc3OC(=O)C21 (centres undefined)	i	i	i	i	25µM
Cc1c(NC(=O)/C(C#N)=C/c2ccc(-c3cccc(Cl)c3)o2)c(=O)n(-c2ccccc2)n1C	i	i	i	?	i
CCN(CCN(C)C)C(=O)C1CCN(S(=O)(=O)c2c(C)noc2/C=C/c2ccccc2F)CC1	nt	?	7.1µM	nt	i
CCOC(=O)c1c(N)sc2c1CCC(C)C2 (centres undefined)	i	?	i[2.35 µM]	i	?
O=C(O)c1cc(NCc2cccs2)ccc1N1CCOCC1	i	i	i	i	9.9µM
Nc1ccccc1S(=O)(=O)Nc1cccc2cccnc12	i	nt	i	nt	nt
COc1cc(-c2nc3cnccn3c2Nc2c(C)cccc2C)ccc1O	i	i	i	i	14µM
Cc1noc(C)c1-c1ccc2ncnc(NCc3ccc(-c4ccccc4)cc3)c2c1	i	nt	i	nt	nt
COC(=O)c1cc(NCc2c(F)cccc2Cl)ccc1N1CCOCC1	i	i	i	i	12µM
CNc1ccc(O)cc1	i	nt	?	nt	nt
Cc1c(N=Cc2nc3ccccc3[nH]2)c(=O)n(-c2ccccc2)n1C	i	i	i	i	8.9µM
O=C(CN1CCN(c2ccc(O)cc2)CC1)NC(=O)NCc1ccco1	i	i	i	i	3.2µM
Cc1ccc(-c2nc3ncccn3c2Nc2ccc3c(c2)OCCO3)o1	i	i	i	i	14µM
